Laboratory results taken from PubChem BioAssay (NCI).
About 83,000 compounds went through this panel and 20% of them were active in at least one assay; those are over-represented in the sample as a whole.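 Interpretation: 100, growth as untreated; towards 0, rising growth inhibition; 0, no net growth; 0 to -100, cell death. Compounds scoring below 10 were considered active.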 A number with no mark means an inactive call. The source made the active and inactive calls.

How the values were obtained:
Experiment in all cases: NCI-60 one-dose screen, 48 h (100 = growth as untreated, 0 = no growth, -100 = all killed)
HT29 colon = conditions: 10 µM unless noted
SNB-75 CNS = conditions: 10 µM unless noted
SNB-19 CNS = conditions: 10 µM unless noted
U251 CNS = conditions: 10 µM unless noted
PC-3 prostate = conditions: 10 µM unless noted
SK-MEL-5 melanoma = conditions: 10 µM unless noted
UACC-62 melanoma = conditions: 10 µM unless noted
LOX IMVI melanoma = conditions: 10 µM unless noted
SK-MEL-2 melanoma = conditions: 10 µM unless noted
EKVX NSCLC = conditions: 10 µM unless noted
SN12C renal = conditions: 10 µM unless noted
UO-31 renal = conditions: 10 µM unless noted
TK-10 renal = conditions: 10 µM unless noted
ACHN renal = conditions: 10 µM unless noted
CAKI-1 renal = conditions: 10 µM unless noted
A498 renal = conditions: 10 µM unless noted
CCRF-CEM leukemia = conditions: 10 µM unless noted
MOLT-4 leukemia = conditions: 10 µM unless noted
SR leukemia = conditions: 10 µM unless noted
SK-MEL-28 melanoma = conditions: 10 µM

SMILES | growth (HT29 colon) | growth (SNB-75 CNS) | growth (SNB-19 CNS) | growth (U251 CNS) | growth (PC-3 prostate) | growth (SK-MEL-5 melanoma) | growth (UACC-62 melanoma) | growth (LOX IMVI melanoma) | growth (SK-MEL-2 melanoma) | growth (EKVX NSCLC) | growth (SN12C renal) | growth (UO-31 renal) | growth (TK-10 renal) | growth (ACHN renal) | growth (CAKI-1 renal) | growth (A498 renal) | growth (CCRF-CEM leukemia) | growth (MOLT-4 leukemia) | growth (SR leukemia) | growth (SK-MEL-28 melanoma)
Cc1ccc(NC2=CC(=O)C(=O)c3ccccc32)c(C)c1 | 48.4% | 35.2% | 28.1% | 33.3% | 35.4% | -97.3% (active) | -59.5% (active) | -23.2% (active) | 76.6% | 143% | 44.1% | 71.2% | 80.8% | 15.9% | 82.7% | 109% | 43.7% | 36.9% | 56.4% | –
S=C1CCCC(=S)N1 | 103% | 99% | 103% | 101% | 103% | 107% | 96% | 96.8% | 102% | 106% | 99.3% | 87.8% | 114% | 105% | 93% | 91.3% | 105% | 107% | 114% | –
CC(C)C[C@H](C(=O)N[C@@H](C)C(N)=O)N1CC=CCN(O)S1(=O)=O | 93.1% [5 µM] | 87.4% [5 µM] | 86.2% [5 µM] | 107% [5 µM] | 100% [5 µM] | 106% [5 µM] | 108% [5 µM] | 95.6% [5 µM] | 103% [5 µM] | 176% [5 µM] | 106% [5 µM] | 109% [5 µM] | 106% [5 µM] | 94.7% [5 µM] | 115% [5 µM] | 125% [5 µM] | 105% [5 µM] | 102% [5 µM] | 95.3% [5 µM] | –
O=S1(=O)N(Cc2ccccc2)[C@@H](Cc2ccccc2)[C@H](O)[C@H](O)[C@H](Cc2ccccc2)N1Cc1ccccc1 | 6.95% (active) | 13.3% | 17% | 4.33% (active) | 4.89% (active) | -1.02% (active) | 5.81% (active) | -11.3% (active) | -5.68% (active) | -1.3% (active) | 5.15% (active) | 0% (active) | 60.4% | -7.05% (active) | -19.1% (active) | 18.5% | 7.73% (active) | 5.65% (active) | 4.45% (active) | –
COc1ccc(/C=C2\CCC/C(=C\c3ccc(OC)c(OC)c3)C2=O)cc1OC | 1.7% (active) | 0.689% (active) | 37.8% | 12.3% | 40.8% | 5.95% (active) | -2.18% (active) | -35% (active) | 86.4% | 25.9% | 8.6% (active) | 19.3% | 7.6% (active) | 8.29% (active) | 3.35% (active) | 35.5% | 5.72% (active) | 6.9% (active) | 14.3% | –
O=C(Nc1ccc(-c2nc3cc4ccccc4cc3[nH]2)cc1)c1cccc(Br)c1 | 12.4% | 66.2% | 36.2% | 25.9% | 51.1% | 37.1% | 39% | -6.26% (active) | 49.4% | – | 44.6% | 13.1% | 51.8% | 35.1% | 18.2% | 68.5% | 77% | 85.4% | 76.4% | –
COc1ccc(Cn2cc(Cn3c(=O)c(-c4nc5ccccc5[nH]4)cc4ccccc43)nn2)c(OC)c1OC | 4.85% (active) | -74% (active) | 22.8% | 12.7% | 17% | 5.92% (active) | 23.2% | 18.9% | 28% | 30.8% | 18.7% | 18.2% | 33.9% | 35% | 21.7% | -27.4% (active) | 22.6% | 17.9% | 21.8% | –
Cc1ccc(C)c(-c2csc(Nc3ccc(C)c(C)c3)n2)c1 | 4.56% (active) | 34% | 84% | 8.11% (active) | 63.9% | -92.3% (active) | 49.2% | -67.9% (active) | – | – | 66.3% | 40.3% | 51.6% | 58.9% | 78.2% | 65.7% | 6.99% (active) | 24.9% | -6.45% (active) | -93.3% (active)
CCOC(=O)C1=C(C)c2ccc(OC)c(OC)c2C1 | 95% | 89.9% | 104% | 90.4% | 102% | 96.3% | 98.5% | 96.1% | 89.5% | 98.8% | 108% | 95.5% | 87.2% | 103% | 100% | 96.3% | 93% | 87.7% | 73.4% | –
Cc1[nH]c2ccccc2c(=O)c1CC=C(Cl)Cl | -59.8% (active) | 63.1% | 56.7% | 18.9% | 43.6% | 72.2% | 63.9% | – | 46.2% | – | 48.2% | 20.4% | 43.4% | 26.8% | 45.8% | 96.9% | 21.5% | 19.3% | -8.18% (active) | 74.8%
CCOC(=O)C1=C(C)N=c2s/c(=C\c3ccccc3O)c(=O)n2C1c1ccc(OC)c2ccccc12 (stereo not given) | -52.2% (active) | -44.2% (active) | 58.1% | -68.6% (active) | 22.9% | -98.1% (active) | -85.4% (active) | – | -75.5% (active) | – | 47.3% | -18.3% (active) | 10.8% | 33.5% | -11.4% (active) | 17.6% | 2.51% (active) | -9.58% (active) | -18.4% (active) | -96.2% (active)
O=C1OC(c2ccccc2)(c2ccccc2)c2ccsc21 | 102% | 103% | 102% | 102% | 101% | 102% | 94.1% | – | 94% | – | 98.8% | 88.6% | 101% | 97.9% | 101% | 96.6% | 89.2% | 76% | 84.5% | 112%
COc1cc(C(C)n2cc(-c3ccccc3)nn2)ccc1OC1CCCC1 (stereo not given) | 82.4% | 75.5% | 79.2% | 79% | 65.2% | 25.9% | 63.6% | – | 72.9% | – | 75.2% | 50.9% | 71.8% | 53.4% | 49.6% | 55.6% | 53.5% | 48.6% | – | 98.8%
O=C(NC(=S)Nc1cccc(NC(=S)NC(=O)c2ccccc2)c1)c1ccccc1 | 74.1% | -2.29% (active) | 50.9% | 60.1% | 61.3% | 80% | 67% | 71% | 66.1% | – | 61.9% | 84.6% | 75.8% | 60.6% | – | 104% | – | 103% | 79.8% | –
COc1ccc(Cn2c(Br)c3c(c2Br)-c2nc(N)sc2CC3)cc1 | 16.8% | 38.2% | 66.9% | 36.5% | 56.6% | 15.1% | 27.5% | – | 22% | – | 41.2% | 52.4% | 71.1% | 55.2% | 39% | 11.6% | 4.26% (active) | 4.01% (active) | 4.13% (active) | 46.1%
COc1ccc(C(=O)Nc2ccc3nc(N4CCCCC4)cc(C)c3c2)cc1OC | 20.8% | 102% | 109% | 69.3% | 45.1% | 88.1% | 98.5% | – | 119% | – | 88.8% | 98.7% | 104% | 94.9% | 88.4% | 35.5% | 54.8% | 49% | 33.1% | 94.5%
O=c1oc2ccc(-c3ccc(F)cc3F)cc2c(=O)n1-c1ccc(Cl)c(C(F)(F)F)c1 | 53.1% | 6.37% (active) | 33.9% | 6.46% (active) | 5.88% (active) | -69.6% (active) | 0.294% (active) | – | -18.1% (active) | 55.4% | – | 75.6% | 15.8% | 18.2% | -8.76% (active) | -43.5% (active) | 13.2% | 6.67% (active) | – | 20.3%
FC(F)(F)c1cccc(Nc2nc(-c3ccccc3)nc3ncccc23)c1 | 15% | 91.4% | 100% | 58.3% | 6.17% (active) | -91.4% (active) | -50.6% (active) | – | 104% | – | 75.8% | 82.4% | 94.2% | 76.2% | 40.4% | -4.48% (active) | -21.6% (active) | 7.45% (active) | -37.4% (active) | -84.6% (active)
Cn1c(C(=O)c2cccc3ccccc23)nc2ccccc21 | 20.7% | 38.9% | 10.3% | 5.7% (active) | 27.7% | -38.1% (active) | -27.2% (active) | 2.82% (active) | 9.69% (active) | – | 11.8% | -21.3% (active) | 21.3% | 11% | -11.9% (active) | 36.3% | 8.07% (active) | 9.16% (active) | 4.54% (active) | –
